From PubChem BioAssay
Only some compounds are listed: those with a hit (about 31% of all), similar ones and a draw of the others.
CYP2C9 inhib: blockers of cytochrome P450 2C9 activity – biochemical, luminescence, ADME assay, primary screen. P11712. CYP2C9 Supersomes, luciferin-H conversion. inhibition, % at 5 µM. hit rate 20% among 96,000;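 active means blocking of liver enzyme CYP2C9 beyond about 50% at 5 µM, limit read from the data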
CYP2C9 activ: human CYP2C9 activators, primary screen, biochemical, luminescence; activation factor at 5 µM; Cytochrome P450 2C9 (Homo sapiens), P11712; recombinant CYP2C9, luciferin-H conversion; hits give high values; factor 1 = untreated enzyme, 0 = blocked; hit rate 1.4% among 96,000;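 active means activation factor of 2 or more for CYP2C9 at a 5 µM dose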;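 further: 0 = sulfaphenazole-blocked wells and 1 = vehicle-only wells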
CYP2C19 inh: blockers of cytochrome P450 2C19 activity – biochemical, luminescence, ADME assay, primary screen | P33261 | CYP2C19 Supersomes, luciferin-H EGE luminescence, 30 min | inhibition, % at 5 µM | hit rate 21% among 96,000 | AID 778, 2007;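 active means CYP2C19 inhibition above a set limit at 5 µM in the primary screen, cut at about 50% in these data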;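 further: plate controls were negative control wells for no effect and 2.5 mM tranylcypromine positive control for full effect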
Target sequence (P33261 whole entry, looked up): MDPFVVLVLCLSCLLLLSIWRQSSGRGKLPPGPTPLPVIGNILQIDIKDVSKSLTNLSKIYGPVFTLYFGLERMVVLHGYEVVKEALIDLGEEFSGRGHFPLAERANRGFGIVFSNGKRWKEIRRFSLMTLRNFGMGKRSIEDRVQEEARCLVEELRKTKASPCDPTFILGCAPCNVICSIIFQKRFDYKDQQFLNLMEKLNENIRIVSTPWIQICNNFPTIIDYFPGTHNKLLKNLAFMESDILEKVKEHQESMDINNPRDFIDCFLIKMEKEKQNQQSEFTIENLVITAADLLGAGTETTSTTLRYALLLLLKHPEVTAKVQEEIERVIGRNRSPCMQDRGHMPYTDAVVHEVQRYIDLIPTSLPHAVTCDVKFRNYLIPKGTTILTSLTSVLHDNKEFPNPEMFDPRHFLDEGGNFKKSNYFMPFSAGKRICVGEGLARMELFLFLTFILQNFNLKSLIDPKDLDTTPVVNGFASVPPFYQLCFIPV
CYP2C19 activ: human CYP2C19 activators, primary screen, biochemical, luminescence. 96,000 tested, under 10 active. recombinant CYP2C19, luciferin-H EGE luminescence; hits give high values; 0 = fully inhibited enzyme, 1 = untreated enzyme. activation factor at 5 µM;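 active means activation factor of at least 2 at 5 µM in the primary screen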;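 further: 0 = wells with 2.5 mM tranylcypromine and 1 = vehicle-only wells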
Active calls of the source: *.

How did CCOC(=O)c1sc(NC(=O)Nc2ccc(Cl)cc2)nc1C do in these assays?
CYP2C9 inhib: 15; CYP2C9 activ: 0.9; CYP2C19 inh: 10; CYP2C19 activ: 0.9

What do the screens show for `Cc1ccc(CNC(=O)c2ccc(Cl)cc2[N+](=O)[O-])cc1`?
CYP2C9 inhib: -44; CYP2C9 activ: 1.4; CYP2C19 inh: 18; CYP2C19 activ: 0.8

Results for Cc1cccc(NC(=O)C2CC(O)CN2C(=O)OCc2ccccc2)c1 (configuration not stated) ?
CYP2C9 inhib: 17; CYP2C9 activ: 0.8; CYP2C19 inh: 27; CYP2C19 activ: 0.7

How did C[C@H](NC(=O)Nc1ccccc1F)C(=O)O do in these assays?
CYP2C9 inhib: 1; CYP2C9 activ: 1; CYP2C19 inh: -14; CYP2C19 activ: 1.1

How did COc1ccc(S(=O)(=O)Nc2nc(C(F)(F)F)cs2)cc1 do in these assays?
CYP2C9 inhib: 98*; CYP2C9 activ: 0; CYP2C19 inh: 35; CYP2C19 activ: 0.6

What do the screens show for `Cc1ncoc1C(=O)Nc1cccc(Cl)c1C`?
CYP2C9 inhib: 9; CYP2C9 activ: 0.9; CYP2C19 inh: 7; CYP2C19 activ: 0.9

How did Cc1ccc(N2CC(C(=O)Nc3ccc(S(=O)(=O)N4CCCC4)cc3)CC2=O)cc1 (configuration not stated) do in these assays?
CYP2C9 inhib: 50; CYP2C9 activ: 0.5; CYP2C19 inh: 27; CYP2C19 activ: 0.7

How did Cc1ccc(OCC(=O)Nc2ccc(N3CCOCC3)cc2)cc1 do in these assays?
CYP2C9 inhib: 4; CYP2C9 activ: 1; CYP2C19 inh: 0; CYP2C19 activ: 1

What do the screens show for `N#Cc1ccc(CSc2nnc(Cc3cccs3)n2Cc2ccco2)cc1`?
CYP2C9 inhib: 66*; CYP2C9 activ: 0.3; CYP2C19 inh: 93*; CYP2C19 activ: 0.1

How did O=C1C2C3C=CC(C3)C2C(=O)N1CCc1ccccc1 (configuration not stated) do in these assays?
CYP2C9 inhib: 35; CYP2C9 activ: 0.7; CYP2C19 inh: 90*; CYP2C19 activ: 0.1

Results for CCCc1[nH]nc2c1C(/C(C)=C/c1ccccc1)C(C#N)=C(N)O2 (configuration not stated) ?
CYP2C9 inhib: 29; CYP2C9 activ: 0.7; CYP2C19 inh: 22; CYP2C19 activ: 0.8

What do the screens show for `Cc1cc2nnc(SC3CCOC3=O)n2c2ccccc12` (configuration not stated)?
CYP2C9 inhib: -108; CYP2C9 activ: 2.1*; CYP2C19 inh: -1; CYP2C19 activ: 1

What do the screens show for `N#CC1=C(N)Oc2cc3ccccc3cc2C1c1cccs1` (configuration not stated)?
CYP2C9 inhib: 0; CYP2C9 activ: 1; CYP2C19 inh: -4; CYP2C19 activ: 1

What do the screens show for `Cc1ccc(N(CC(=O)N2CCN(C3CCCCC3)CC2)S(=O)(=O)c2cccnc2)cc1`?
CYP2C9 inhib: 74*; CYP2C9 activ: 0.3; CYP2C19 inh: 31; CYP2C19 activ: 0.7

Results for COc1cccc(/C=N/n2c(N)c(S(=O)(=O)c3cccs3)c3nc4ccccc4nc32)c1 ?
CYP2C9 inhib: 8; CYP2C9 activ: 0.9; CYP2C19 inh: 3; CYP2C19 activ: 1

Results for COc1cc2c(cc1NC(=O)CSc1ccc(C)cc1)oc1ccccc12 ?
CYP2C9 inhib: 48; CYP2C9 activ: 0.5; CYP2C19 inh: 23; CYP2C19 activ: 0.8

How did Clc1ccccc1Cn1nnc2c(N3CCOCC3)nc(C3CC3)nc21 do in these assays?
CYP2C9 inhib: -12; CYP2C9 activ: 1.1; CYP2C19 inh: -4; CYP2C19 activ: 1

How did O=C(Cc1ccccc1)NCC(=O)N1CCCCCC1 do in these assays?
CYP2C9 inhib: 11; CYP2C9 activ: 0.9; CYP2C19 inh: 24; CYP2C19 activ: 0.8

What do the screens show for `C/C=C(\C)CN1CCN(c2cccc(C)c2C)CC1`?
CYP2C9 inhib: 16; CYP2C9 activ: 0.8; CYP2C19 inh: 28; CYP2C19 activ: 0.7

Results for Oc1ccc(-c2[nH]ncc2-c2cccc3cccnc23)c(O)c1 ?
CYP2C9 inhib: 53*; CYP2C9 activ: 0.5; CYP2C19 inh: 54*; CYP2C19 activ: 0.5

What do the screens show for `CCC(=O)Nc1ccc(S(=O)(=O)N2CCc3ccccc3C2)cc1`?
CYP2C9 inhib: -76; CYP2C9 activ: 1.8; CYP2C19 inh: 86*; CYP2C19 activ: 0.1

Results for COc1ccc(-n2nc(C(=O)NCC(=O)NCc3ccco3)c3ccccc3c2=O)c(OC)c1 ?
CYP2C9 inhib: 72*; CYP2C9 activ: 0.3; CYP2C19 inh: -28; CYP2C19 activ: 1.3

How did CCOc1ccc(-c2cc(C(=O)O)c3ccccc3n2)cc1 do in these assays?
CYP2C9 inhib: 57*; CYP2C9 activ: 0.4; CYP2C19 inh: -25; CYP2C19 activ: 1.3

What do the screens show for `CCn1c(SCC(=O)Nc2cc3oc4ccccc4c3cc2OC)nnc1-c1cccs1`?
CYP2C9 inhib: 55*; CYP2C9 activ: 0.4; CYP2C19 inh: 41; CYP2C19 activ: 0.6

Results for Cc1ccc(/C=C/c2ccc(=O)n(Cc3ccccc3Cl)n2)cc1 ?
CYP2C9 inhib: 39; CYP2C9 activ: 0.6; CYP2C19 inh: 0; CYP2C19 activ: 1

Results for CCOC(=O)CNc1c(-c2ccc(F)cc2)nc2cnccn12 ?
CYP2C9 inhib: 38; CYP2C9 activ: 0.6; CYP2C19 inh: 60*; CYP2C19 activ: 0.4

Results for O=C(O)CC(c1ccc(Cl)cc1)N1C(=O)CCC1=O (configuration not stated) ?
CYP2C9 inhib: 9; CYP2C9 activ: 0.9; CYP2C19 inh: -4; CYP2C19 activ: 1

How did Cn1c(SCc2nc3ccccc3[nH]2)nnc1-c1cccs1 do in these assays?
CYP2C9 inhib: 20; CYP2C9 activ: 0.8; CYP2C19 inh: 78*; CYP2C19 activ: 0.2

What do the screens show for `CCOC(=O)c1c(NC(=O)CN2CCOCC2)sc2c1CCCC2`?
CYP2C9 inhib: 100*; CYP2C9 activ: 0; CYP2C19 inh: 99*; CYP2C19 activ: 0

Results for Cc1ccc(C(=O)CSc2nnc(CNc3ccc(C)cc3C)n2Cc2ccco2)cc1 ?
CYP2C9 inhib: 73*; CYP2C9 activ: 0.3; CYP2C19 inh: 75*; CYP2C19 activ: 0.2

Results for Cc1ccccc1-n1cnnc1SCC(=O)N1CCN(c2ccccc2)CC1 ?
CYP2C9 inhib: 22; CYP2C9 activ: 0.8; CYP2C19 inh: 46; CYP2C19 activ: 0.5

Results for CN(C)C(=O)CSc1nc(SCC(=O)N(C)C)n(-c2ccccc2)n1 ?
CYP2C9 inhib: 2; CYP2C9 activ: 1; CYP2C19 inh: 8; CYP2C19 activ: 0.9

Results for N#CC1=C(N)Oc2cc3c(cc2C1c1ccc(Cl)cc1)OCO3 (configuration not stated) ?
CYP2C9 inhib: 18; CYP2C9 activ: 0.8; CYP2C19 inh: 22; CYP2C19 activ: 0.8

Results for O=C(NC1CCCCC1)C(c1ccccc1)N1CCCC1 (configuration not stated) ?
CYP2C9 inhib: -9; CYP2C9 activ: 1.1; CYP2C19 inh: 71*; CYP2C19 activ: 0.3

How did COc1ccc(-c2nnc3ccc(SCC(=O)N4CCCCCC4)nn23)cc1OC do in these assays?
CYP2C9 inhib: 27; CYP2C9 activ: 0.7; CYP2C19 inh: 4; CYP2C19 activ: 1
